Tests used:
Experiment in all cases: log2 ratio of Biotin-Ahx-Ub-VS probe labelling (fragment/DMSO); higher = less target engagement (more negative = stronger competition), active = hit call of the paper (q ≤ 0.05, log2 ratio ≤ -1)
Settings in all cases: compound concentration: 200 uM; treatment time: 3 h
[1] = biological target: T1, USP42 (UniProt Q9H9J4)
T1 sequence (whole entry): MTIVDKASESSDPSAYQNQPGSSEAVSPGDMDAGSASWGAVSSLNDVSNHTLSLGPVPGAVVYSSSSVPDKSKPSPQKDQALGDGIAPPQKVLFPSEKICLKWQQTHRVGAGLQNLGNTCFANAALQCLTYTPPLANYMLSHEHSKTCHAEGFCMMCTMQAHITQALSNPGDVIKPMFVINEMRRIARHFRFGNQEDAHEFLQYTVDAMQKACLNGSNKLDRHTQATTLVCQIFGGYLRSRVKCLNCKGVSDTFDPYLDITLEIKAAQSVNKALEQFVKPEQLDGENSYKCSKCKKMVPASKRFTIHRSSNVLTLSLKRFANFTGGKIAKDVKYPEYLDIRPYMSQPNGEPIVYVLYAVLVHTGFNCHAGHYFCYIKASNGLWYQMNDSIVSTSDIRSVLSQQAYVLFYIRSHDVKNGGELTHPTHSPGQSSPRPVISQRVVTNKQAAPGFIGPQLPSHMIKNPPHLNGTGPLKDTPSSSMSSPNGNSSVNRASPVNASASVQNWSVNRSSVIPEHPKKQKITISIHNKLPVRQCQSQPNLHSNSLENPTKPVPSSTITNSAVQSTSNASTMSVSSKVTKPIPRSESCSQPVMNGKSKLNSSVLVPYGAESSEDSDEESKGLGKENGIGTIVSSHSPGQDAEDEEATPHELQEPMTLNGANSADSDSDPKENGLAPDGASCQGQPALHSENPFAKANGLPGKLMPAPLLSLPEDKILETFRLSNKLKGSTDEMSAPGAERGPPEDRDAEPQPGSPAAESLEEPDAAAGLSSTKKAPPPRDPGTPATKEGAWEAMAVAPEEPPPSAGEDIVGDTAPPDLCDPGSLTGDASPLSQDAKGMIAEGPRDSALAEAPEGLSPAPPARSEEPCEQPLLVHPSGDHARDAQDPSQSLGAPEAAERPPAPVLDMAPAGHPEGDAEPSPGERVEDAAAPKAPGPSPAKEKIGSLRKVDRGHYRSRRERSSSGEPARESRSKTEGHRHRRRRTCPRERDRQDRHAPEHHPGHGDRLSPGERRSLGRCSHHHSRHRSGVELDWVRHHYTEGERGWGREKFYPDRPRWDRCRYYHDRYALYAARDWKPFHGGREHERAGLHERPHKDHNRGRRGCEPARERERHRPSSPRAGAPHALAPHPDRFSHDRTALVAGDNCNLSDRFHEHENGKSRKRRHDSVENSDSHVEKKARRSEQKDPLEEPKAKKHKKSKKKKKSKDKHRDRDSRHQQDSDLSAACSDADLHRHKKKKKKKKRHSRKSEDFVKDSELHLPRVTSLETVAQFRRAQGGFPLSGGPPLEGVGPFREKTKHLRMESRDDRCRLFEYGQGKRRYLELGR
Method in brief: (§1)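 Labelled DUBs were enriched with NeutrAvidin, digested with LysC and trypsin, and run by diaPASEF LC-MS/MS. The labelling used Biotin-Ahx-Ub-VS at 0.5 µM final for 1 h on HEK293T lysate (495 µg per sample) previously treated in triplicate with fragment at 200 µM or vehicle for 3 h. Values are average log2 fragment/vehicle ratios by unpaired t-test on global-median-normalised Spectronaut quantities of proteins with ≥2 unique peptides.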

[2] = biological target: USP46 (UniProt P62068)
USP46, sequence (P62068 whole entry): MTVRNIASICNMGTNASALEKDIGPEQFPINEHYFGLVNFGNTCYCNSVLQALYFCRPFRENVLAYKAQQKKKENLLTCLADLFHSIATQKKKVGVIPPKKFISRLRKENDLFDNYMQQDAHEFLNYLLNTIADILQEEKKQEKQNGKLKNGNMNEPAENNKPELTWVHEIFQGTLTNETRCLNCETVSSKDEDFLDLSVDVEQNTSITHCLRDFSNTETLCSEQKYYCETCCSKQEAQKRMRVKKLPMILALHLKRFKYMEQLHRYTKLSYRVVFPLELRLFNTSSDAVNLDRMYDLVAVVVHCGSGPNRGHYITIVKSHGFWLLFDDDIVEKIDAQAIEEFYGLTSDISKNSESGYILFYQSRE
Method in brief: as §1

[3] = biological target: T2, USP47 (UniProt Q96K76)
T2 sequence (whole entry): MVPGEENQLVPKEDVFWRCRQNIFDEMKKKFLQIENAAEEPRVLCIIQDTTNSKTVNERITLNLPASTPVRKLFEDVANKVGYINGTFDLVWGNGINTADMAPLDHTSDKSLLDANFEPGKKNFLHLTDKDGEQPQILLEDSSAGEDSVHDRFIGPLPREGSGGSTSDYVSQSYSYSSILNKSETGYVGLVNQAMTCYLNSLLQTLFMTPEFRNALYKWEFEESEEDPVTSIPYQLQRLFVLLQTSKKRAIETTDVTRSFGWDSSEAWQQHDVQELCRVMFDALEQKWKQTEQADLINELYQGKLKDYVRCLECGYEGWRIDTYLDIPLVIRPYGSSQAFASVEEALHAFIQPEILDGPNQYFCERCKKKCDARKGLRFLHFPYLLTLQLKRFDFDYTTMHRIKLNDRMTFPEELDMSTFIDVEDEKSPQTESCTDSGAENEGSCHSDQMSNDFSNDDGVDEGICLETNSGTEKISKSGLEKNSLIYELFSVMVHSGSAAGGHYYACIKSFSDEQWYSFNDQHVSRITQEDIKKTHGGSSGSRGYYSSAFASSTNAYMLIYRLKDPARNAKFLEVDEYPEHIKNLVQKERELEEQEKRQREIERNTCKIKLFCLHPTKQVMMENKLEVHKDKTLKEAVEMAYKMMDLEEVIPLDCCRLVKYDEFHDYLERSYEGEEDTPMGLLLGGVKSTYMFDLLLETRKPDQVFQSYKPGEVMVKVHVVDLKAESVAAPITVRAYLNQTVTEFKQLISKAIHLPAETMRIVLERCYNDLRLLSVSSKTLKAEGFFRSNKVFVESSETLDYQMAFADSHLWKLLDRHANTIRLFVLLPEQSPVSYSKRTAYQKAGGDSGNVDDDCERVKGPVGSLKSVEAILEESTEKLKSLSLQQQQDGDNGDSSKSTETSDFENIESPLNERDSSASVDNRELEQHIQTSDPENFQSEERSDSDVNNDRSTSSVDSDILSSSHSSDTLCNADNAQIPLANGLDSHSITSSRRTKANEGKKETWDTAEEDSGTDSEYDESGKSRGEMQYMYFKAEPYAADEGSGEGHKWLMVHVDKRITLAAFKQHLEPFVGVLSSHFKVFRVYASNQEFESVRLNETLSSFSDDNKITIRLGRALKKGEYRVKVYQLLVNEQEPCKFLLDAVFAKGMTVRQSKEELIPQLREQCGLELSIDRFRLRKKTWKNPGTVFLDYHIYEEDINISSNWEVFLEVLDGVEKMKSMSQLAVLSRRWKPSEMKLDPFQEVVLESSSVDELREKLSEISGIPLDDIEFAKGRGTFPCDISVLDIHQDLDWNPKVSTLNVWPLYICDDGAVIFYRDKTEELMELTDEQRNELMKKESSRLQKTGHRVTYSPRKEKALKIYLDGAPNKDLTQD
Method in brief: as §1

[4] = biological target: T3, USP48 (UniProt Q86UV5)
T3 sequence (whole entry): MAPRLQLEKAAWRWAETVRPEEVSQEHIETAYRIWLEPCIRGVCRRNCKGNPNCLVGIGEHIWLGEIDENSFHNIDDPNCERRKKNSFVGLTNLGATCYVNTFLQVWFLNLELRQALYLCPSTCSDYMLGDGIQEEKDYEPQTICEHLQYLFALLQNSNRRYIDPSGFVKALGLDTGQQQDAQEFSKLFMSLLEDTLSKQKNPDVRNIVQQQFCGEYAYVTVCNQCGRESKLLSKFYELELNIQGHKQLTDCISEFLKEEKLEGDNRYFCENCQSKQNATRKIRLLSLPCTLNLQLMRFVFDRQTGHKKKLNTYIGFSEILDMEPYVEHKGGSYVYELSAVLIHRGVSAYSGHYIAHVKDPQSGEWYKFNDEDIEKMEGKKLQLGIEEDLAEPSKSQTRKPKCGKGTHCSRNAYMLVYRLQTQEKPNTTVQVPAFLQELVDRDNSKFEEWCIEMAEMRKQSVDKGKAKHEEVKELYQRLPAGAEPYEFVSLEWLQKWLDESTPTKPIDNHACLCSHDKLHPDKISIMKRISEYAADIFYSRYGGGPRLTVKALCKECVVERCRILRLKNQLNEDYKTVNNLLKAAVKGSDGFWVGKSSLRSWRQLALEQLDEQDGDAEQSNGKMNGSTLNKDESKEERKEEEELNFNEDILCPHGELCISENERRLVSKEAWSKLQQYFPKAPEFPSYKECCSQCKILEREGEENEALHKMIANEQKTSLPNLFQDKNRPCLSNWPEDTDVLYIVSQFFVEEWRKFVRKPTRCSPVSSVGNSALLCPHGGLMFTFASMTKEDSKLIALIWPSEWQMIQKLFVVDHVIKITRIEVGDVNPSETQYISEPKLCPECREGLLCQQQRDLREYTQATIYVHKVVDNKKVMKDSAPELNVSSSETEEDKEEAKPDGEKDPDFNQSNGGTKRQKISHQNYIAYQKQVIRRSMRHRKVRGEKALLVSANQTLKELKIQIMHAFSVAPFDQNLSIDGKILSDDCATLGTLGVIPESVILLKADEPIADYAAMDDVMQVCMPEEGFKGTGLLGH
Method in brief: as §1

[5] = biological target: T4, USP5 (UniProt P45974)
T4 sequence (whole entry): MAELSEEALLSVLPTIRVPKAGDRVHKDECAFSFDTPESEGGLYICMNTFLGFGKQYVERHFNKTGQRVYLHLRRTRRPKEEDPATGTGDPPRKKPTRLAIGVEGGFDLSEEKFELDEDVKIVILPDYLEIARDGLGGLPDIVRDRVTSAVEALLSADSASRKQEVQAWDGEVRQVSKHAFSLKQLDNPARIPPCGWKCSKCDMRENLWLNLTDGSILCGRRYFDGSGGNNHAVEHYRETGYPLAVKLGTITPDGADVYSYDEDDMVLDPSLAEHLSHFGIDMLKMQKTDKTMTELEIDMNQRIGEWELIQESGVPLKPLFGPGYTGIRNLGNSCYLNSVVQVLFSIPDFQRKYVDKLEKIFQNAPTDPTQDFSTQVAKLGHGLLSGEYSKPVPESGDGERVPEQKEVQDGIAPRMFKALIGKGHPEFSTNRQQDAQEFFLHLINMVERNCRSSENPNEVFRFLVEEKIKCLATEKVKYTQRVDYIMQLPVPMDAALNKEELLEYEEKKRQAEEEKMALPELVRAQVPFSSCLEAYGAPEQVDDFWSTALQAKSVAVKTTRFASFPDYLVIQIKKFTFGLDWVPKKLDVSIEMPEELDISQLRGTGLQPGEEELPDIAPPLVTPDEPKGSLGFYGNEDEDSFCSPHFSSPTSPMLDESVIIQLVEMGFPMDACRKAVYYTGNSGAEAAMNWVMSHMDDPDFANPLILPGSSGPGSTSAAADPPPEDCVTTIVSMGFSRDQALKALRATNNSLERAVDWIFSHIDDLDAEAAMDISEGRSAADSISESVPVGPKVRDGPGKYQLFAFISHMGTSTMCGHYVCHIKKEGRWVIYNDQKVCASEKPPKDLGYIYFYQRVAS
Method in brief: as §1

[6] = biological target: USP54 (UniProt Q70EL1)
Method in brief: as §1

[7] = biological target: USP7 (UniProt Q93009)
USP7, sequence (Q93009 whole entry, looked up): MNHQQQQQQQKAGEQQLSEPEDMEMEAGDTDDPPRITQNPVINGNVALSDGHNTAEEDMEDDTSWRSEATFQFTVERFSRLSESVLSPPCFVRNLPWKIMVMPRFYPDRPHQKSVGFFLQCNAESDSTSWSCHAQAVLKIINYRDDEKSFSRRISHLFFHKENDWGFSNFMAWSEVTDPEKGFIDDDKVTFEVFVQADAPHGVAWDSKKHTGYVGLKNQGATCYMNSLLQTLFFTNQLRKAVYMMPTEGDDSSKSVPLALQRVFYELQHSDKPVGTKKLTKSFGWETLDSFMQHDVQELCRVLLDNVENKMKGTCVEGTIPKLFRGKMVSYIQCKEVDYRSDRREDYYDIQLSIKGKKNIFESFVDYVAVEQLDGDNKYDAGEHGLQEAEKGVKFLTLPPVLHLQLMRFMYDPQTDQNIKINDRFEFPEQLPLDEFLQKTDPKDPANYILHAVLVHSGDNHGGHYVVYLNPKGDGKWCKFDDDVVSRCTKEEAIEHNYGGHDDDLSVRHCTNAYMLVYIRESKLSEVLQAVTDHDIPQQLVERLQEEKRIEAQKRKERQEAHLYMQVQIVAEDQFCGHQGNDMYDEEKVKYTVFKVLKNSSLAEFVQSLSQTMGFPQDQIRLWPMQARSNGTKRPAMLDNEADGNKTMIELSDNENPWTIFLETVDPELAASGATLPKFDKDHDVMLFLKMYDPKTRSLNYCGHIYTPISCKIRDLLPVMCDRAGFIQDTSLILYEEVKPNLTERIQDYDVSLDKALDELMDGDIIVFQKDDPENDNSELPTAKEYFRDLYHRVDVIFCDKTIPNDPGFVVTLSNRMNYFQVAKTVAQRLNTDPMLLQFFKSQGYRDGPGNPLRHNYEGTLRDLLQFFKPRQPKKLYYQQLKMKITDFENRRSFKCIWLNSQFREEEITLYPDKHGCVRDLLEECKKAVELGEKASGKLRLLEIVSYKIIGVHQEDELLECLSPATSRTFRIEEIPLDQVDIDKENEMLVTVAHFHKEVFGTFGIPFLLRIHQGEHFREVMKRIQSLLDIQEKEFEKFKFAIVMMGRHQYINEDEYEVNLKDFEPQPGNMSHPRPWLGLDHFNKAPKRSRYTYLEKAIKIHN
Method in brief: as §1

[8] = biological target: T5, USP8 (UniProt P40818)
T5 sequence (whole entry): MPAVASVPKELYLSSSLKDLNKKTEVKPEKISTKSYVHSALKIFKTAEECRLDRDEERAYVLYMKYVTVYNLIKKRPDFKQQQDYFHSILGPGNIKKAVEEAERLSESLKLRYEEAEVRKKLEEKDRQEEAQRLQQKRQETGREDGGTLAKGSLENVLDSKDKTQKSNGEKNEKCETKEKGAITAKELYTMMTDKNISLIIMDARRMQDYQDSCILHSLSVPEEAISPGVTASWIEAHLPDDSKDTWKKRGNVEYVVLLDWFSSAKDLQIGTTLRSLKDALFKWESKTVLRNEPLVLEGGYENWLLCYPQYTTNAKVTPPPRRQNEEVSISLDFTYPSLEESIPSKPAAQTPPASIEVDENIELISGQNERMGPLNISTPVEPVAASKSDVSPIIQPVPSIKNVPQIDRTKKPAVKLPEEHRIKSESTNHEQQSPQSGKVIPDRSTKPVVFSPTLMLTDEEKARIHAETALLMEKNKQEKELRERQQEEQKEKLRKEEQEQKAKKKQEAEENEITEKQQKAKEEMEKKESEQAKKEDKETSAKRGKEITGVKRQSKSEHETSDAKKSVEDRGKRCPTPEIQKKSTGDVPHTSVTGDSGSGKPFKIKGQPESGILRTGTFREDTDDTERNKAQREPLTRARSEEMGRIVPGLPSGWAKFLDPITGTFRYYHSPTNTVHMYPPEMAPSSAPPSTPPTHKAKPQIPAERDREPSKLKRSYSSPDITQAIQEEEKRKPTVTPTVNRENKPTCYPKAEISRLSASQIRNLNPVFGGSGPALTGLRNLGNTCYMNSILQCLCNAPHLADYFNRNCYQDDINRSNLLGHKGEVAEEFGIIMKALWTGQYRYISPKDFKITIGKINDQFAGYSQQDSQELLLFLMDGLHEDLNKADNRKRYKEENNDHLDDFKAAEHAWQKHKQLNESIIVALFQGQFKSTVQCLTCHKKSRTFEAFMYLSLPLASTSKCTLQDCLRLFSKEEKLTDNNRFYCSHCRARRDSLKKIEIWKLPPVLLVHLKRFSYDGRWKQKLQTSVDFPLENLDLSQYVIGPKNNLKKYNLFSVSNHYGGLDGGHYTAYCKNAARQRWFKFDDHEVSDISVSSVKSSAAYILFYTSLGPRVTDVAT
Method in brief: as §1

[9] = biological target: USP9X (UniProt Q93008)
USP9X, sequence (Q93008 whole entry): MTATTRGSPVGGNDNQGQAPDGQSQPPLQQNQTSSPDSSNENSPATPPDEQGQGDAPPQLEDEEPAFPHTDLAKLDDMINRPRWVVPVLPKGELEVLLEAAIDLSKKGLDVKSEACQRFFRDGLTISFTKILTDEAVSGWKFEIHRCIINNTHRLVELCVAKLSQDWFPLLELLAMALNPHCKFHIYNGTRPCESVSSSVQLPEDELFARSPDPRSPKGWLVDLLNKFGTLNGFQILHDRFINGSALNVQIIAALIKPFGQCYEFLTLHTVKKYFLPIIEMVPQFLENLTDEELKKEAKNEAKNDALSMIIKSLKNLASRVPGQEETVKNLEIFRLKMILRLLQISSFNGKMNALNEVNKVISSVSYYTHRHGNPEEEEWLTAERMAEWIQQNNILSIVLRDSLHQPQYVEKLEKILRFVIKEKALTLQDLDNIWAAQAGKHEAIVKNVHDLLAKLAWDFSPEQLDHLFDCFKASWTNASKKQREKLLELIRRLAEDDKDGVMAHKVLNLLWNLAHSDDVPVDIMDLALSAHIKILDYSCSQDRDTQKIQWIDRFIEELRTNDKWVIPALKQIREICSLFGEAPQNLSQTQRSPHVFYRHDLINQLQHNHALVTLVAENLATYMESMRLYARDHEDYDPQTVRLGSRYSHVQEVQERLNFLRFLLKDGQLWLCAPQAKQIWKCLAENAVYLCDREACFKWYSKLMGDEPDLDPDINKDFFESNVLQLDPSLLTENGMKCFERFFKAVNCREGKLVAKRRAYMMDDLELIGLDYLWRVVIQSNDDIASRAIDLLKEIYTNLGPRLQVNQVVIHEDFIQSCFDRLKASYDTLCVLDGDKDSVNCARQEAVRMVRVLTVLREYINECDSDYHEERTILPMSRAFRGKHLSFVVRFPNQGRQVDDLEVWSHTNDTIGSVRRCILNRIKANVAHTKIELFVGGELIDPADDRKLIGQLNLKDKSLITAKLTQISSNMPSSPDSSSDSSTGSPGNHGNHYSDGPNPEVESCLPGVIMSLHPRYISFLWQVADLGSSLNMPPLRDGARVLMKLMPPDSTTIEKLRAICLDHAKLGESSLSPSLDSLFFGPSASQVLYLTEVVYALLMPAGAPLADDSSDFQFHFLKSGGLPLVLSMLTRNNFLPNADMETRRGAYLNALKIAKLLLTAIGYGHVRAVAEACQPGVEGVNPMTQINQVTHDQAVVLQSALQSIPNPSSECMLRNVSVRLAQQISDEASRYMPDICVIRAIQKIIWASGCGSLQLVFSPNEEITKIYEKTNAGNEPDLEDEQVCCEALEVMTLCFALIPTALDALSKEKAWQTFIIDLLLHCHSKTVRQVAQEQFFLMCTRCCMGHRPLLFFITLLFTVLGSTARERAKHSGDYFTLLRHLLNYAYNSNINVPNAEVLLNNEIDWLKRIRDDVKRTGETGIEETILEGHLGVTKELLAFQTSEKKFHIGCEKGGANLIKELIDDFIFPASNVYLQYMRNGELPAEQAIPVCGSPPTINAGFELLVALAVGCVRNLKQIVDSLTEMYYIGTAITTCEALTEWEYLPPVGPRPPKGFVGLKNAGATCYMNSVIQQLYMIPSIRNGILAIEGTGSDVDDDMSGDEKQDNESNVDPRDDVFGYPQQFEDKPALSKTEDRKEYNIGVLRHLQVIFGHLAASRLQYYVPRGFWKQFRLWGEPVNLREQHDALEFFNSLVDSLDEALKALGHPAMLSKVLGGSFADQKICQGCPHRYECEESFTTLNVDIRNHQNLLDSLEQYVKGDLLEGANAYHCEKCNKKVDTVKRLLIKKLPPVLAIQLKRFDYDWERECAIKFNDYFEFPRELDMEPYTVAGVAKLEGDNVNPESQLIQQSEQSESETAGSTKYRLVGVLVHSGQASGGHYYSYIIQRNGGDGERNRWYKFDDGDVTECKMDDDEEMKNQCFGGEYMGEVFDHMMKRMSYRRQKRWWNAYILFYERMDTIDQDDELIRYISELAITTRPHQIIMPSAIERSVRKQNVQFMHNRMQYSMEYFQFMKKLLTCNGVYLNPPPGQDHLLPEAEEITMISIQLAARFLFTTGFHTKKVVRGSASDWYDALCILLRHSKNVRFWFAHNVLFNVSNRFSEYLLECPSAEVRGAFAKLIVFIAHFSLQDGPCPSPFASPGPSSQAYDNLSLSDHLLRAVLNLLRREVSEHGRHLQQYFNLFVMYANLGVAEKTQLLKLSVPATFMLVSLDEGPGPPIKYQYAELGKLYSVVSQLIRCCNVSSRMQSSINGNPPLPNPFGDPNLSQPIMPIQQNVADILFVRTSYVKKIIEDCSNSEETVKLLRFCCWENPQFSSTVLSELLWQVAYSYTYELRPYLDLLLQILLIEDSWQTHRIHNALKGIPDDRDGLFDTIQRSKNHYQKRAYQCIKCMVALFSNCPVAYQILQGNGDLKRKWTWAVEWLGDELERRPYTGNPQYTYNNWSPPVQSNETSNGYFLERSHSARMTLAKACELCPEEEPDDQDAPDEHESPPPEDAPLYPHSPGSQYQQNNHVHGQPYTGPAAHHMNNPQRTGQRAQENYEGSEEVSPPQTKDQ
Method in brief: as §1

[10] = biological target: UniProt O00487
UniProt O00487, sequence (O00487 whole entry): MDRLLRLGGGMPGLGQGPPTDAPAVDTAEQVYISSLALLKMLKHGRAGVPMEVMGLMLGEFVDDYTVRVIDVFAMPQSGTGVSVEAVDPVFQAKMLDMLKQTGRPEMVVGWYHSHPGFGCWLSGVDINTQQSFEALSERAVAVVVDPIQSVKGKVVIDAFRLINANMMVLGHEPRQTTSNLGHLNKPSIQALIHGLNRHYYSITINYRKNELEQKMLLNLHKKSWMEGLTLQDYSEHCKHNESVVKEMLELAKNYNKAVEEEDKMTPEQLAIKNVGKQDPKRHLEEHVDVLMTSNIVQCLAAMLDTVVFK
Method in brief: as §1

Measured: log2 ratio of Biotin-Ahx-Ub-VS probe labelling

Cl.O=C(CCl)N1CCC(Cc2nccs2)C1 (stereo not given)
inactive: [1] 0.34 | [2] 0.105 | [3] -0.538 | [4] -0.286 | [5] 0.225 | [6] 0.476 | [7] -0.334 | [8] -0.208 | [9] -0.186 | [10] -0.1

— the supplement of paper PMC11732987, “Enantioselective OTUD7B fragment discovery through chemoproteomics screening and high-throughput optimisation” (Communications Chemistry, 2025)
